Assay: probe aInhba binding on compound microarray – biochemical, small-molecule microarray, 635/667 nm fluorescence, primary screen (AID 1148);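 also: score merges 667nm spot fluorescence with signal-to-noise for antibody binding to printed compounds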
Details: higher = more signal

Compound | composite z-score
C=CCC(OC(C)=O)[C@@H]1[C@@H](N(Cc2ccc(-c3ccccc3)cc2)C(=O)Cc2ccc(OC)cc2)c2cc(OCCCO)ccc2N1C(=O)Cc1ccc2ccccc2c1 (stereo partly specified) | -0.0221
CN1C(=O)C2C=CC(C(O)C#Cc3ccccc3)N(N3CCCCC3)C2C1=O (stereo unspecified) | 1.1
C=CC(=C)[C@H]1Oc2ccccc2S(=O)(=O)N2CCC[C@@H]12 | -0.0332
C=CCC(OC(C)=O)[C@@H]1[C@@H](N(Cc2ccc(-c3cccc(C(F)(F)F)c3)o2)C(=O)c2ccc(C)cc2)c2cc(OCCCO)ccc2N1C(=O)Cc1ccc2ccccc2c1 (stereo partly specified) | -0.024
COCCOC(=O)N1C(=O)[C@@]2(c3cc(C#CCC(C(=O)OC)C(=O)OC)ccc31)[C@H](C(=O)N1CCN(c3ncccn3)CC1)[C@H]1C(=O)O[C@H](c3ccccc3)[C@H](c3ccccc3)N1[C@@H]2c1ccccc1OCCO | 0.326
CC(C)=CCCC(C)=CC(O)C1C=CC2C(=O)N(C)C(=O)C2N1Nc1ccccc1 (stereo unspecified) | 0.115

— PubChem BioAssay
